This is an account of results in PubChem BioAssay (NCATS).

SMILES strings stand for the structures. A number with no mark means an inactive call. Records with an inconclusive call do not appear. The source made the active and inactive calls. Calls follow the shape of the dose curve; as a rule, active = well fitted curve in the direction sought with a large enough effect; inconclusive = small, poorly fitted or top-dose-only effect, or another doubt; inactive = no such curve, though single readings can be large; an effect the other way counts as inactive or inconclusive.

The first assay can be described thus: MultiTox-Fluor Cytotoxicity Assay - LYMP1-003 - Dead Cells (AID 961). Also: nearly all actives have a fitted effect of over 70% in size. Also: potency is read from the fitted curve at half-maximal effect.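 As to cytotoxicity (dead cells): 0% = DMSO and 100% = tetraoctylammonium bromide.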 Conditions: LYMP1-003 lymphoblastoid cells, dead-cell protease fluorescence; series mostly up to 92.2 µM; cytotoxicity (dead cells): at the top concentration. An outline of the steps:
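Acute toxicity is scored as increased dead-cell protease activity in human lymphoblastoid LYMP1-003 cells after 16 h compound exposure in complete culture medium. Activity is normalized to DMSO basal and 15 uM tetraoctylammonium bromide as full response.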
Turning to `NC(=Nc1ccccc1)Nc1ccccc1`, the “cytotoxicity (dead cells)” value was 11.9%.
In the case of `COC(=O)[C@H]1[C@H]2C[C@@H]3c4[nH]c5cc(OC)ccc5c4CCN3C[C@H]2C[C@@H](OC(=O)c2cc(OC)c(OC)c(OC)c2)[C@@H]1OC`, the Potency is 50.1 µM (active).
For `CN=C(NC#N)NCCSCc1nc[nH]c1C`, the “cytotoxicity (dead cells)” value is -4.9%.
With `NC(=O)N1c2ccccc2C=Cc2ccccc21`, the “cytotoxicity (dead cells)” value was -0.514%.
Still for that read-out and setting: in the case of `COc1cc(Cc2cnc(N)nc2N)cc(OC)c1OC` it was 4.74%; in that of `O=c1[nH]c(=O)n([C@H]2C[C@H](O)[C@@H](CO)O2)cc1Br`, -1.38%; in that of `CCCCNC(=O)NS(=O)(=O)c1ccc(C)cc1`, 1.78%.
On the same count and under the same terms, to `CCCCOCCOCCOCc1cc2c(cc1CCC)OCO2` belongs 10.6%.
Same read-out and setting: in the case of `Nc1nc(N)c2nc(-c3ccccc3)c(N)nc2n1` it was 6.84%; in that of `COc1ccc(CN(CCN(C)C)c2ccccn2)cc1`, -0.457%.

The nature of another assay: MultiTox-Fluor Cytotoxicity Assay - LYMP1-003 - Live Cells (AID 962).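 Also: 0% = DMSO only and full loss = 92 µM tetraoctylammonium bromide; cytotoxic hits lower the live-cell protease signal.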 The note with it: LYMP1-003 lymphoblastoid cells, MultiTox-Fluor live-cell protease fluorescence; series mostly up to 92.2 µM; activity change, negative = fewer live cells: at the top concentration. An outline of the steps: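 LYMP1-003 human lymphoblastoid cells (2500/well) in complete medium were preincubated 5 hr at 37 C, then exposed to compounds for 16 hr at 37 C. Live-cell protease cleavage of GF-AFC read by fluorescence (Ex/Em 405/510); AC50 from Hill fits.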
`NC(=Nc1ccccc1)Nc1ccccc1`: the “activity change, negative = fewer live cells” value was -16.8%.
Turning to `COC(=O)[C@H]1[C@H]2C[C@@H]3c4[nH]c5cc(OC)ccc5c4CCN3C[C@H]2C[C@@H](OC(=O)c2cc(OC)c(OC)c(OC)c2)[C@@H]1OC`, the “activity change, negative = fewer live cells” value is -56.5%.
As to `CN=C(NC#N)NCCSCc1nc[nH]c1C`, the “activity change, negative = fewer live cells” value was -5.22%.
Regarding `NC(=O)N1c2ccccc2C=Cc2ccccc21`, the “activity change, negative = fewer live cells” value was -3.54%.
As for `COc1cc(Cc2cnc(N)nc2N)cc(OC)c1OC`, the “activity change, negative = fewer live cells” value was -5.6%.
Turning to `O=c1[nH]c(=O)n([C@H]2C[C@H](O)[C@@H](CO)O2)cc1Br`, the “activity change, negative = fewer live cells” value was -5.72%.
Turning to `CCCCNC(=O)NS(=O)(=O)c1ccc(C)cc1`, the “activity change, negative = fewer live cells” value was -0.228%.
As to `CCCCOCCOCCOCc1cc2c(cc1CCC)OCO2`, the “activity change, negative = fewer live cells” value is -4.9%.
Consider `Nc1nc(N)c2nc(-c3ccccc3)c(N)nc2n1`, for which the “activity change, negative = fewer live cells” value is -2.17%.
Regarding `COc1ccc(CN(CCN(C)C)c2ccccn2)cc1`, the “activity change, negative = fewer live cells” value is 1.88%.

The nature of the next assay: Cell Viability - LYMP1-003 - Assay at 24 hr (AID 963).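 Also: plate controls were DMSO only for no effect and tetraoctylammonium bromide positive control for full effect.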 Conditions: LYMP1-003 lymphoblastoid cell viability; series mostly up to 92.2 µM; viability change, negative = cytotoxic: at the top concentration. Summed up:
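Human lymphoblastoid LYMP1-003 cells (2500/well) were rested 5 hr at 37 C, then exposed to compounds in complete medium for 24 hr at 37 C. Cellular ATP was quantified by CellTiter-Glo luminescence, and AC50 values came from Hill fits of concentration-response data.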
With `NC(=Nc1ccccc1)Nc1ccccc1`, the “viability change, negative = cytotoxic” value is -3.17%.
Turning to `CN=C(NC#N)NCCSCc1nc[nH]c1C`, the “viability change, negative = cytotoxic” value was 1.98%.
On to `NC(=O)N1c2ccccc2C=Cc2ccccc21`, for which the “viability change, negative = cytotoxic” value was -0.156%.
Regarding `COc1cc(Cc2cnc(N)nc2N)cc(OC)c1OC`, the “viability change, negative = cytotoxic” value is 0.026%.
`O=c1[nH]c(=O)n([C@H]2C[C@H](O)[C@@H](CO)O2)cc1Br`: the “viability change, negative = cytotoxic” value was -4.13%.
As to `CCCCNC(=O)NS(=O)(=O)c1ccc(C)cc1`, the “viability change, negative = cytotoxic” value is -3.66%.
Take `CCCCOCCOCCOCc1cc2c(cc1CCC)OCO2`: the “viability change, negative = cytotoxic” value was 2.18%.
On the same count and under the same terms, to `COc1ccc(CN(CCN(C)C)c2ccccn2)cc1` belongs -11.4%.

The nature of a further assay: Cell Viability - LYMP1-003 - Assay at 40 hr (AID 964). Also: nearly all actives have a fitted effect of over 60% in size. Also: potency is read from the fitted curve at half-maximal effect. As to activity change, negative = cytotoxic: % is scaled to controls: 0 for no effect and ±100 for the full control effect. The note with it: LYMP1-003 lymphoblastoid viability; series mostly up to 92.2 µM; activity change, negative = cytotoxic: at the top concentration. An outline of the steps: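 Human lymphoblastoid LYMP1-003 cells, 2500/well in complete medium, rested 5 hr at 37 C, then exposed to compounds for 40 hr at 37 C. Viability read as intracellular ATP by CellTiter-Glo luminescence; AC50 from Hill fits of concentration-response data.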
Consider `NC(=Nc1ccccc1)Nc1ccccc1`, for which the “activity change, negative = cytotoxic” value is -17.2%.
For the compound `COC(=O)[C@H]1[C@H]2C[C@@H]3c4[nH]c5cc(OC)ccc5c4CCN3C[C@H]2C[C@@H](OC(=O)c2cc(OC)c(OC)c(OC)c2)[C@@H]1OC`, the Potency is 39.8 µM (active).
For the compound `CN=C(NC#N)NCCSCc1nc[nH]c1C`, the “activity change, negative = cytotoxic” value is -4.8%.
Same read-out and setting: in the case of `NC(=O)N1c2ccccc2C=Cc2ccccc21` it was -8.36%.
On to `Nc1ncn([C@@H]2O[C@H](CO)[C@@H](O)[C@H]2O)c(=O)n1`, for which the Potency is 12.6 µM (active).
On to `COc1cc(Cc2cnc(N)nc2N)cc(OC)c1OC`, for which the “activity change, negative = cytotoxic” value is -6.57%.
Turning to `O=c1[nH]c(=O)n([C@H]2C[C@H](O)[C@@H](CO)O2)cc1Br`, the “activity change, negative = cytotoxic” value was -18.8%.
`CCCCNC(=O)NS(=O)(=O)c1ccc(C)cc1`: the “activity change, negative = cytotoxic” value was -6.86%.
For the compound `CCCCOCCOCCOCc1cc2c(cc1CCC)OCO2`, the “activity change, negative = cytotoxic” value is -1.41%.
On the same count and under the same terms, in the case of `COc1ccc(CN(CCN(C)C)c2ccccn2)cc1` it was -10.5%.

Another assay can be described thus: Cell Viability - LYMP2-003 (AID 965).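 Also: cells exposed to compounds for 24 h before reading; nearly all actives have a fitted effect of over 50% in size.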 Also: potency is read from the fitted curve at half-maximal effect.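 As to activity change, negative = cytotoxicity: 0% = DMSO only and full effect = 92 µM tetraoctylammonium bromide.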 Conditions: LYMP2-003 lymphoblastoid cell viability; series mostly up to 92.2 µM; activity change, negative = cytotoxicity: at the top concentration. An outline of the steps:
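Acute cytotoxicity is scored as a concentration-dependent drop in intracellular ATP, measured by luciferase luminescence in human lymphoblastoid cells treated for 24 hours at 37 C. AC50 values derive from Hill-equation modelling.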
For `NC(=Nc1ccccc1)Nc1ccccc1`, the “activity change, negative = cytotoxicity” value was -2.01%.
Same read-out and setting: to `CN=C(NC#N)NCCSCc1nc[nH]c1C` belongs 27.1%; to `NC(=O)N1c2ccccc2C=Cc2ccccc21`, 12%.
Take `Nc1ncn([C@@H]2O[C@H](CO)[C@@H](O)[C@H]2O)c(=O)n1`: the Potency was 10 µM (active).
`COc1cc(Cc2cnc(N)nc2N)cc(OC)c1OC`: the “activity change, negative = cytotoxicity” value was -3.73%.
With `O=c1[nH]c(=O)n([C@H]2C[C@H](O)[C@@H](CO)O2)cc1Br`, the “activity change, negative = cytotoxicity” value is 16.6%.
With `CCCCNC(=O)NS(=O)(=O)c1ccc(C)cc1`, the “activity change, negative = cytotoxicity” value is 5.95%.
Turning to `CCCCOCCOCCOCc1cc2c(cc1CCC)OCO2`, the “activity change, negative = cytotoxicity” value is 2.56%.
Same read-out and setting: in the case of `Nc1nc(N)c2nc(-c3ccccc3)c(N)nc2n1` it was -10.8%; in that of `COc1ccc(CN(CCN(C)C)c2ccccn2)cc1`, -5.7%.

A further assay is described as follows: Cell Viability - LYMP2-004 (AID 966). Also: nearly all actives have a fitted effect of over 65% in size. Also: potency is read from the fitted curve at half-maximal effect.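 As to activity change, negative = cytotoxicity: plate controls were DMSO only for no effect and tetraoctylammonium bromide control for full effect.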 The note with it: LYMP2-004 lymphoblastoid cell viability, qHTS; series mostly up to 92.2 µM; activity change, negative = cytotoxicity: at the top concentration. An outline of the steps: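 Human lymphoblastoid cells (2500/well) in complete medium were treated with compounds for 24 hr at 37 C, then intracellular ATP was measured by CellTiter-Glo luminescence. AC50 values came from Hill-equation fits of concentration-response data.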
For orientation: qHTS replaces the single test concentration by a dilution series.
In the case of `NC(=Nc1ccccc1)Nc1ccccc1`, the “activity change, negative = cytotoxicity” value was -23.5%.
In the case of `CN=C(NC#N)NCCSCc1nc[nH]c1C`, the “activity change, negative = cytotoxicity” value was -2.89%.
The same measure, in the same setting: to `NC(=O)N1c2ccccc2C=Cc2ccccc21` belongs 15.5%.
Regarding `Nc1ncn([C@@H]2O[C@H](CO)[C@@H](O)[C@H]2O)c(=O)n1`, the Potency is 12.6 µM (active).
Regarding `COc1cc(Cc2cnc(N)nc2N)cc(OC)c1OC`, the “activity change, negative = cytotoxicity” value was -2.81%.
As for `O=c1[nH]c(=O)n([C@H]2C[C@H](O)[C@@H](CO)O2)cc1Br`, the “activity change, negative = cytotoxicity” value was 14.6%.
For `CCCCNC(=O)NS(=O)(=O)c1ccc(C)cc1`, the “activity change, negative = cytotoxicity” value is 5.21%.
Still for that read-out and setting: in the case of `CCCCOCCOCCOCc1cc2c(cc1CCC)OCO2` it was -7.07%; in that of `Nc1nc(N)c2nc(-c3ccccc3)c(N)nc2n1`, -3.17%; in that of `COc1ccc(CN(CCN(C)C)c2ccccn2)cc1`, -9.75%.

The nature of the next assay: Cell Viability - LYMP2-005 (AID 967). Also: potency is read from the fitted curve at half-maximal effect.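 As to activity change, negative = viability loss: plate controls were DMSO only for no effect and 92 µM tetraoctylammonium bromide control for full effect.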 Conditions: LYMP2-005 lymphoblastoid cell viability; series mostly up to 92.2 µM; activity change, negative = viability loss: at the top concentration. Summed up: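 qHTS viability screen in LYMP2-005 cells: 24 h at 37 C with compound, ATP luminescence via CellTiter-Glo, AC50 from Hill curves.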
For `NC(=Nc1ccccc1)Nc1ccccc1`, the “activity change, negative = viability loss” value was -2.64%.
As to `CN=C(NC#N)NCCSCc1nc[nH]c1C`, the “activity change, negative = viability loss” value was 10.5%.
Regarding `NC(=O)N1c2ccccc2C=Cc2ccccc21`, the “activity change, negative = viability loss” value was 20.1%.
With `Nc1ncn([C@@H]2O[C@H](CO)[C@@H](O)[C@H]2O)c(=O)n1`, the Potency is 12.6 µM (active).
As to `COc1cc(Cc2cnc(N)nc2N)cc(OC)c1OC`, the “activity change, negative = viability loss” value was -11.9%.
Consider `O=c1[nH]c(=O)n([C@H]2C[C@H](O)[C@@H](CO)O2)cc1Br`, for which the “activity change, negative = viability loss” value is 33%.
The same measure, in the same setting: to `CCCCNC(=O)NS(=O)(=O)c1ccc(C)cc1` belongs 1.69%; to `CCCCOCCOCCOCc1cc2c(cc1CCC)OCO2`, -9.6%; to `Nc1nc(N)c2nc(-c3ccccc3)c(N)nc2n1`, -52.9%.
Take `COc1ccc(CN(CCN(C)C)c2ccccn2)cc1`: the “activity change, negative = viability loss” value is -26.1%.
